Screens as filed in PubChem BioAssay.
Shown is part of a subset that was picked to be rich in hits.
Pf Dd2 growth – Plasmodium falciparum Dd2 growth inhibition | P. falciparum Dd2 growth, SYBR Green, 72 h | Potency, µM (series often up to 28.9 µM), hits mostly inhibitors | 120,000 tested, 4.3% active | AID 1347417; active means well fitted inhibition curve with a large enough effect; further: nearly all actives have a fitted effect of over 65% in size
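Readout: SYBR Green fluorescence, 485 nm excitation, 535 nm emission, after ~16 h lysis at 37C. Before that, Dd2-infected red cells (2.5% hematocrit) grew 72 h with compound, 29 uM top final concentration.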
Hits are given with their value; 0 = inactive; [ ] = another dose, or the depositor's remark.

SMILES	Pf Dd2 growth
COc1ccccc1CC(=O)N1CC[C@@H](NC(=O)c2cnccn2)[C@H](O)C1	0
COc1ccccc1NC(=O)Cn1c(-c2ccccc2)nc(C)cc1=O	0
CCOCc1cc(CN2CCN(c3cccc(C(F)(F)F)c3)CC2)c(O)c2ncccc12	2.82µM
O=C(c1ccccc1F)N1CCC2(C1)C(=O)N(c1ccccc1)c1ccccc12 (configuration not stated)	0
COc1ccccc1CNC(=O)C1(CCO)CCN(Cc2ccccc2)C1 (configuration not stated)	0
Cc1ccc(C)c(CN2C(=O)c3ccccc3S(=O)(=O)c3ccc(C(=O)NCCCN4CCCC(C)C4)cc32)c1 (configuration not stated)	3.98µM
CCc1cccc2c(C(CC(=O)N3CCCC3)c3cccc(Cl)c3)c[nH]c12 (configuration not stated)	0
O=C1NCc2ccccc2CC12CCCN(Cc1c(F)cccc1Cl)C2 (configuration not stated)	0
Cc1noc2c(NCCN3CCOCC3)cc(-c3cccnc3)nc12	0
O=C(C1CCCC1)N1CCC2(CC1)CC(Cc1ccccc1)=NO2	0
O=C(NC1CCN(c2cc(-c3ccc(F)cc3)[nH]n2)C1)c1ccc2[nH]ccc2c1 (configuration not stated)	5µM
Cn1c2c(c3ccccc31)CN(C(=O)Nc1ccccc1F)CC2	11µM
COc1ccc(-c2nn(C)c3sc(C(=O)NCCN(C)C)cc23)cc1OC	0
Cc1c(C(=O)OC(C)C)sc(NC(=O)C2c3ccccc3Oc3ccccc32)c1C(=O)OC(C)C	2.24µM
COc1cccc(CNC(=O)c2ccc(Cn3c(SCc4ccccc4)nc4cccnc43)cc2)c1	10µM
Fc1ccc(-c2noc([C@@H]3CCCN3Cc3ccc(Cl)cc3)n2)nc1	0
COc1ccc(NC(=O)c2cnc3c(c2)N(C(=O)Cc2cccc(C(F)(F)F)c2)CCC3)cn1	0
N#Cc1ccc(CN2CCC3(COC(=O)N3Cc3ccccc3)C2)cc1 (configuration not stated)	0
Cc1c(Cl)cccc1NC(=O)CN(CCc1ccccc1)S(=O)(=O)c1ccccc1	0
COc1cccc(N2C(=O)NC(=NC3CCCCC3)C23CCN([S+](=O)([O-])c2cccc(C(F)(F)F)c2)CC3)c1	0
O=C(CCc1cc2ccccc2[nH]c1=O)NCCN1CCc2ccccc2C1	3.2µM
CC(C)[S+](=O)([O-])N1CC2ON=C(C(=O)O)C2C1 (configuration not stated)	0
CCC(=O)N1CCN(c2nc3c(s2)CC(C(=O)Nc2cccc(C)c2C)CC3)CC1 (configuration not stated)	4µM
CCNC(=O)N1Cc2[nH]cnc2C[C@H]1C(=O)NCc1ccccc1	0
Cc1c(C(=O)Nc2cccc(C(F)(F)F)c2)oc2ccc(S(=O)(=O)N(C)C3CCCCC3)cc12	11µM
SMILES	Pf Dd2 growth
Cc1cc2nc3n(c(=O)c2n1CC(=O)NCc1ccc(F)cc1)CCCC3	0
CCOc1ccc(CC(=O)N2CCC(n3cc(-c4nc(C5CC5)no4)nn3)C2)cc1 (configuration not stated)	0
Cc1ccc(NC(=O)Cn2c(=O)n(Cc3ccc(C(=O)NCc4ccc5c(c4)OCO5)cc3)c(=O)c3ccccc32)cc1	8.9µM
COC[C@H]1CCCN1C(=O)[C@@H](C)C1CC[C@@]2(C)CC[C@H](NC(=O)c3ccc(C#N)cc3)[C@@H](C)[C@@H]2[C@H]1O (some centres not stated)	0
COC1CCC12CCN(C(=O)c1nccn1C)CC2 (configuration not stated)	0
COc1ccc(C)cc1NC(=O)N(Cc1ccc(C)o1)C1CCN(C(C)=O)CC1	0
COCCc1nncn1C1CCN(S(=O)(=O)c2ccccc2C(F)(F)F)CC1	0
O=C(c1ccoc1)N1C[C@@H](CO)[C@H](c2ccncc2)C1	0
COCCCNC(=O)N1CCCC(c2nc(-c3cnccn3)no2)CCNC(=O)CC1 (configuration not stated)	0
CN(C)c1ccc(C(=O)N[C@H]2C[C@H]3C(=O)NC[C@@H](CCC(=O)NCc4cccs4)N3C2)cc1	0
O=C(CCC[C@@H]1[C@H]2CCCN3CCC[C@@H](CN1C(=O)c1ccccc1)[C@@H]23)NCCN1CCCCC1	0
CCOc1cc(=O)n2c(c1C(=O)Nc1cc(OC)cc(OC)c1)CCCC2	0
O=C(NC[C@H]1OC[C@@H](NC2CCCCC2)[C@@H]1O)c1cccs1	0
CNC(=O)N1CCCC(c2nc(CCOCC3CCCC3)no2)C1 (configuration not stated)	0
CC(C)c1cc(C(=O)NCc2cccnc2Oc2cccc(C(F)(F)F)c2)n[nH]1	0
CC(C)Cn1c(CN2CCSCC2)cnc1S(=O)(=O)Cc1ccccc1	0
CCNC(=O)[C@@H]1C[C@H](n2cc(CN(C)C(=O)c3cccc(C)c3C)nn2)CN1	0
CN(C)C(=O)c1nc(-c2ccc(Cl)cc2Cl)c2ccccn12	0
Cc1cccc(OCC(=O)NCc2ccc3c(c2)CCN3C(=O)c2ccccc2)c1	10µM
Cc1cc(S(=O)(=O)NCC(c2ccc(N(C)C)cc2)N2CCOCC2)ccc1F (configuration not stated)	0
Cc1ccc(NC(=O)c2c(C)oc3ccc(O)c(CN4CCCCCC4)c23)cc1	0.63µM
Cc1cc(N2CCN(CC3(O)CNCCOC3)CC2)n2ncnc2n1 (configuration not stated)	0
O=C(C[C@@H]1CCNC[C@@H]1Cc1cc(CN2CCOCC2)on1)N1CCN(c2ccccc2)CC1	0
Cn1nc(OC(C)(C)C(=O)NCCc2ccccc2)c2cc(CN3CCCC3)ccc21	0
O=C(N1CCN([S+](=O)([O-])c2ccccc2)CC1)N1CC2CC(C1)[C@H]1CCCC(=O)N1C2 (some centres not stated)	0
SMILES	Pf Dd2 growth
CN1CCN(c2nc3c(c(=O)[nH]2)CCN(Cc2ccc(Br)s2)CC3)CC1	0[5.79 µM]
CC1=C[C@@H](CN2CCC(CO)CC2)[C@H](C(C)C)C[C@H]1Cc1nnc(-c2ccccc2)o1	0
CCOC(=O)CSc1ccc2nnc(CCNS(=O)(=O)c3ccccc3)n2n1	0
COc1cccc(C(=O)Nc2cccc(-c3nnc4n3CCCC4)c2)c1	5.62µM
CCOc1ccc(NC(=O)CN2C=C(C(=O)OC)C(C)=NS2(=O)=O)cc1	0
O=C(c1cccnc1)N1CC[C@H](c2nnc(Cc3ccccc3)o2)C1	0
CCCN1CCN(CCCNC(=O)Cn2c(-c3cccs3)cc3cc(Cl)ccc32)CC1	8.9µM
COc1ccc(F)c(CN2CCCC(O)(CN3CCC(CO)CC3)C2=O)c1 (configuration not stated)	0
Fc1ccc(Nc2nc(-c3ccccc3)no2)cc1	0
CCN(C1CCOCC1)C1CN(C(=O)C2CCOC2)C1 (configuration not stated)	0
COc1ccc(Cc2nc3nccc(-c4ccc5c(c4)OCCCO5)n3n2)cc1	0
O=C(c1ccc2c(c1)N(Cc1ccc(F)cc1)C(=O)c1ccccc1S2(=O)=O)N1CCCC1	0
COc1cc(Cl)c(C)cc1NC(=O)c1sc2nc(C)cc(C)c2c1N	0
COc1cc(C(=O)N2CCC(C(=O)O)(n3cccn3)CC2)ccc1F	0
Cc1ccc(C(=O)Nc2ccc3c(N4CCOCC4)ncnc3c2)cc1F	0
